Source: PubChem
Sampled rows, rich in hits. Any-hit rate of the full collection: about 13%.
USP28 block – inhibitors of human USP28 deubiquitinase; AID 1645857, 2021; 47,000 compounds, 3% hits; Ubiquitin carboxyl-terminal hydrolase 28 (Homo sapiens), Q96RU2; purified USP28, Ub-rhodamine cleavage fluorescence, 30 min; inhibition, % at 25 µM
USP8 block – inhibitors of human USP8 deubiquitinase; inhibition, % at 20 µM; AID 1645853, 2021; 47,000 compounds, 4.2% hits; purified USP8, Ub-rhodamine cleavage fluorescence, 30 min; Ubiquitin carboxyl-terminal hydrolase 8 (Homo sapiens), P40818
USP30 block – inhibitors of human USP30 deubiquitinase; Ubiquitin carboxyl-terminal hydrolase 30 (Homo sapiens), Q70CQ3; purified USP30, Ub-rhodamine cleavage fluorescence; inhibition, % at 25 µM; 47,000 compounds, 5.3% hits
Target sequence (Q70CQ3 whole entry, looked up): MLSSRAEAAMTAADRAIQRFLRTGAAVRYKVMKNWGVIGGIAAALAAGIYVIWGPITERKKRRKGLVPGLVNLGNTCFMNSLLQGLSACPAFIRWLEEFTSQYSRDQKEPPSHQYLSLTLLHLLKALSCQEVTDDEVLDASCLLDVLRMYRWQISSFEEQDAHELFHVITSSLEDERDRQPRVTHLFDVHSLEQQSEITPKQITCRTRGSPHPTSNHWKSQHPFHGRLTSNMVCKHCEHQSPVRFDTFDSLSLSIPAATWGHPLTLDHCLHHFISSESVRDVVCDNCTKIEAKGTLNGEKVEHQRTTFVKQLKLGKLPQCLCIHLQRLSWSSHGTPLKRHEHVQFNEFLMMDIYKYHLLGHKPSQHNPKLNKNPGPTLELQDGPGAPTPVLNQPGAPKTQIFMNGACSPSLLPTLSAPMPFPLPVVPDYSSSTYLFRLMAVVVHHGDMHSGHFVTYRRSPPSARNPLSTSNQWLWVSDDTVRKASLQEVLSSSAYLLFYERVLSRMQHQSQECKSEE
USP17 block – inhibitors of human USP17 deubiquitinase. Ubiquitin carboxyl-terminal hydrolase 17-like protein 5 (Homo sapiens), A8MUK1. purified USP17, Ub-rhodamine cleavage fluorescence, 3 h. inhibition, % at 50 µM. 47,000 compounds, 6.5% hits. AID 1645855, 2021
An asterisk follows results filed as active; i = inactive; x = not tested or not shown. No stated cut-off is given here; in the data, active means inhibition above about 30%; inactive means the rest.

SMILES	USP28 block	USP8 block	USP30 block	USP17 block
CCOC(=O)CSc1nc2cc(S(C)(=O)=O)ccc2n1C(C)C	12.5	23.3	13.0	6.1
O=C(Nc1ccncc1)c1cc(Br)ccc1F	13.7	13.9	35.2*	24.9
COc1ccc(NC(=O)c2ccc(S(C)(=O)=O)cc2Cl)cc1	46.1*	4.6	-14.2	8.7
COC(=O)c1ccc(Nc2cc(=O)oc3ccccc23)cc1	-93.3	-60.9	i	0.0
COC(=S)NC(=O)/C=C/c1ccccc1	16.5	23.8	32.4*	22.4
CC(C)(C)c1ccc(NC(=O)CCn2ccc(=O)[nH]c2=O)cc1	5.9	3.1	39.8*	0.6
O=C(NC1CCc2ncc(C(F)(F)F)n2C1)c1ccncc1 (stereo unspecified)	-7.3	-9.4	-20.9	-1.8
O=C(Cc1n[nH]c(Cc2ccc(F)cc2)n1)Nc1cccc(F)c1	-7.1	-10.3	-16.0	x
O=C(c1cccc2ncccc12)N1CCN(c2ccnc3cc(Cl)ccc23)CC1	-7.6	47.9*	-373.3	-101.5
O=C(NC(C(F)(F)F)C(F)(F)F)OCCOc1ccccc1	12.3	24.0	18.4	14.4
Cc1ccc(S(=O)(=O)c2cnc3ccccc3c2NCc2ccccc2)cc1	-3.3	4.0	5.5	0.9
Cc1ccc(OCc2nc3ccccc3n2CC(=O)Nc2ccc(C(F)(F)F)cc2)cc1	-2.4	18.0	38.2*	18.3
Cc1c(C(=O)C(=O)N2CCCCC2c2cccnc2)c2ccccc2n1C (stereo unspecified)	-5.2	-5.4	4.5	1.3
COc1ccc(-c2ccc(C#N)c(=O)n2Cc2cccc(OC)c2)cc1	-4.7	3.2	-12.7	6.0
Cc1ccc(NS(=O)(=O)c2ccc3c(c2)NC(=O)C(C)CS3)cc1N(C)C (stereo unspecified)	2.8	-60.5	-42.0	x
Cc1ccc(C)c2[nH]c(=O)c(CN(CC3CCCO3)S(=O)(=O)c3ccccc3Cl)cc12 (stereo unspecified)	19.8	18.9	33.0*	14.1
COc1ccc(OCC(=O)Nc2nc(-c3ccc(OC)c(OC)c3)ns2)cc1	-12.1	-0.6	-32.1	-14.0
O=C(CCc1nnc2n(CCc3ccccc3)c(=O)c3ccccc3n12)N1CCN(C(=O)c2ccco2)CC1	-7.7	18.9	-11.7	0.9
O=C(NCc1ccccn1)c1nc(-c2cn(-c3ccc(Cl)cc3)nn2)no1	12.1	49.7*	19.9	11.3
COc1ccc(OCc2nn3c(-c4ccccc4Cl)nnc3s2)cc1	19.0	-28.2	32.0*	21.8
Cc1cc(C)c(NC(=O)Cn2c(SCc3cccc(F)c3)nc3cccnc32)c(C)c1	39.8*	56.9*	73.3*	63.9*
CCn1c(=O)c2ccccc2n(Cc2nc(-c3ccccc3)no2)c1=O	5.5	0.2	5.2	7.7
NC(=O)c1ccc(NC(=O)Cc2cc(-c3ccc(F)cc3)on2)cc1	-8.2	-8.1	-41.0	39.1*
CC(OC(=O)CCc1nc2ccccc2[nH]c1=O)C(=O)Nc1cccc(Cl)c1Cl (stereo unspecified)	-15.0	-59.6	-81.9	10.4
Cc1ccc(-c2nc(NC(=O)c3c(-c4ccccc4)noc3C)sc2C)cc1Cl	5.3	-42.2	-8.5	-5.4
SMILES	USP28 block	USP8 block	USP30 block	USP17 block
O=C(Cn1cccc1-c1nnc(-c2ccccc2)o1)Nc1ccccc1	x	-16.8	x	22.3
O=C(Nc1ccccc1)c1nc(-c2cn(-c3ccccc3)nn2)no1	19.4	20.0	41.4*	16.8
COc1ccccc1N1CCN(CC(=O)N2CCc3ccccc32)CC1	-1.4	2.1	-0.2	21.0
CC(NC(=O)c1cccc(N2C(=O)C(C)(C)CS2(=O)=O)c1)c1ccccc1 (stereo unspecified)	-4.5	-17.9	-19.8	-8.4
O=C(O)c1ccc(C2Cc3c([nH]c(=O)[nH]c3=O)O2)cc1 (stereo unspecified)	78.1*	-52.7	75.0*	23.9
CCN(c1ccc(OC)cc1)S(=O)(=O)N1CCCC(C(=O)NCCCN2CCCCC2)C1 (stereo unspecified)	1.3	3.6	-1.5	3.8
COc1ccc(Cn2ccc3nc(N4CCCCC4)ncc3c2=O)cc1	15.2	7.3	28.1	71.1*
O=C(CNS(=O)(=O)c1cccs1)Nc1ccc2c(c1)OCCO2	18.2	5.7	-21.7	-2.4
Cc1sc(NC(=O)c2ccc3ccccc3n2)nc1-c1ccc(F)cc1	-36.0	8.8	-157.2	35.1*
Cc1ccc(CNC(=O)c2c(O)c3ccccc3[nH]c2=O)cc1	12.4	39.7*	21.3	22.7
CC(Oc1nncc2ccccc12)C(=O)Nc1ccc(Cl)cc1Cl (stereo unspecified)	19.3	28.4	72.1*	66.8*
CCN(CC)C(=O)C1Cn2ccnc2C2(CCN(C(=O)Cc3cccc(OC)c3)CC2)O1 (stereo unspecified)	16.1	-66.2	15.1	-11.5
CC(C)CNC(=O)C1CCN(c2ccc(-c3ccc(F)cc3)nn2)CC1	x	5.2	x	2.8
